# Reference: PubChem BioAssay (NCATS)
# Records with an inconclusive call do not appear. A number with no mark means an inactive call. Activity calls are given as the source filed them. The call rests on the fitted dose curve; in most records, active means well fitted inhibition curve with a large enough effect; inconclusive means small, poorly fitted or top-dose-only effect; inactive means flat fitted curve, though single readings scatter.
# Test: P-glycoprotein substrates identified in KB-8-5-11 adenocarcinoma cell line, qHTS therapeutic library screen (AID 1346987); further: nearly all actives have a fitted effect of over 65% in size
# Conditions: KB-8-5-11 (P-gp overexpressing) viability, CellTiter-Glo, 72 h; series mostly up to 44.5 µM; activity change, negative = cytotoxicity: at the top concentration
# In short: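 KB-8-5-11, a colchicine-selected P-gp-overexpressing KB-3-1 subline, was grown without colchicine for the assay. Cells were seeded at 500 cells/well, dosed in concentration-response and incubated 72 h at 37 degree C, 5% CO2. Viability was read by CellTiter-Glo luminescence.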
# On the % scale 0 is the no-effect control and ±100 the full control effect.
SMILES,outcome,"activity change, negative = cytotoxicity",Potency
C=C1CC[C@@H]2[C@](C)(CO[C@@H]3O[C@H](CO)[C@@H](O)[C@H](O)[C@H]3O)CCC[C@@]2(C)[C@@H]1CCC1=CCOC1=O,inactive [at 17.3 µM],,
COc1cc(/C=C/C(=O)O[C@H]2[C@H](OC(=O)/C=C/c3cc(OC)c(O)c(OC)c3)O[C@H](CO[C@@H]3O[C@H](CO)[C@@H](O)[C@H](O)[C@H]3O)[C@@H](O)[C@@H]2O)ccc1O,inactive [at 17.3 µM],,
CC1(CCC(=O)O)C(=O)C=CC23CC4CC(OC4(C)C2O)C13 (stereo not given),,8.84%,
CC1(C)CCCC2(C)C3=C(C(=O)OC3O)C(O)CC12 (stereo not given),inactive,,
COC(=O)c1ccc(O[C@@H]2O[C@H](CO)[C@@H](O)[C@H](O)[C@H]2O)c(OC)c1,inactive,,
C=CC1C(O[C@@H]2O[C@H](CO)[C@@H](O)[C@H](O)[C@H]2O)OC=C(C(=O)OC)C1CC(=O)O (stereo not given in full),inactive [at 17.3 µM],,
O=C(c1ccc(NS(=O)(=O)c2cccc3cccnc23)cc1)N1CCN(CC2CC2)CC1,,-17%,
COc1cc2c(cc1O)C1(Cc3ccc4c(c3C1=O)OCO4)N(C)CC2 (stereo not given),inactive,,
O=C(/C=C/c1ccc(O)c(O)c1)OCc1ccccc1O[C@@H]1O[C@H](CO)[C@@H](O)[C@H](O)[C@H]1O,,5.44% [at 17.3 µM],
C[C@@H]1CC[C@]2(C(=O)O[C@@H]3O[C@H](CO)[C@@H](O)[C@H](O)[C@H]3O)CC[C@]3(C)C(=CCC4[C@@]5(C)C[C@@H](O)[C@H](O)C(C)(C)C5CC[C@]43C)C2[C@]1(C)O (stereo not given in full),,1.39% [at 17.3 µM],
Cc1c(CN(C)C(=O)/C=C/c2cnc3c(c2)CCC(=O)N3)oc2ccccc12,,-15.7%,
C[C@H]1[C@H](C)CC[C@]2(C(=O)O)CC[C@]3(C(=O)O)C(=CCC4[C@@]5(C)CC[C@H](O[C@@H]6O[C@H](C)[C@@H](O)[C@H](O)[C@H]6O)C(C)(C)C5CC[C@]43C)[C@H]12 (stereo not given in full),,6.32% [at 17.3 µM],
NC(Cc1c[nH]c2ccccc12)C(=O)NC(CCC(=O)O)C(=O)O (stereo not given),inactive,,
C=CC(C)(C)C1(CC2NC(=O)C3CCCN3C2=O)C(=O)Nc2cc3c(cc21)C=CC(C)(C)O3 (stereo not given),,8.45% [at 17.3 µM],
Cc1nn(C)c(COc2ccc(N3CCN(S(=O)(=O)N(C)C)CC3)cc2)c1-c1cccc2c(CCCOc3cccc4ccccc34)c(C(=O)O)n(CCN3CCOCC3)c12,inactive,,
CC1(CO)CC2C(O)C(=O)C3(CO)CC3(C)C2C1 (stereo not given),inactive,,
COc1cc(CC(COC2OC(CO)C(O)C(O)C2O)c2cc(/C=C/CO)cc(OC)c2O)ccc1O (stereo not given),,9.07% [at 17.3 µM],
COc1cc(C2Oc3c(OC)cc(CCCO[C@@H]4O[C@H](CO)[C@@H](O)[C@H](O)[C@H]4O)cc3C2CO)ccc1O (stereo not given in full),,0.807% [at 17.3 µM],
CC(=O)OC1C(O)CC(O[C@@H]2O[C@H](CO)[C@@H](O)[C@H](O)[C@H]2O)C2CCC3C(=O)OC(c4ccoc4)CC3(C)C21 (stereo not given in full),,8.86% [at 17.3 µM],
O=S(=O)(NC1CCNCC1)c1cc(S(=O)(=O)c2ccccc2)ccc1C(F)(F)F,inactive,,
CN1CC[C@@H](NC(=O)Nc2ccc(C#N)cc2)C[C@@H]1c1nc2ccccc2[nH]1,,1.99%,
CC1(C)C[C@H]2C3=CCC4[C@@]5(C)CC[C@H](O[C@H]6O[C@H](C(=O)O)[C@@H](O)[C@H](O)[C@H]6O[C@H]6O[C@H](CO)[C@@H](O)[C@H](O)[C@H]6O[C@@H]6O[C@H](CO)[C@@H](O)[C@H](O)[C@H]6O)[C@](C)(CO)C5CC[C@@]4(C)[C@]3(C)CC[C@@]2(C)[C@H](O[C@@H]2OC[C@H](O)[C@H](OC3O[C@H](CO)[C@@H](O)[C@H](O)[C@H]3O)[C@H]2O)[C@@H]1O (stereo not given in full),inactive [at 9.29 µM],,
COC(=O)C[C@@H]1C(C(=O)O)=CO[C@@H](O[C@@H]2O[C@H](CO)[C@@H](O)[C@H](O)[C@H]2O)/C1=C\COC(=O)/C=C\c1ccccc1,,7.38% [at 17.3 µM],
CNC(=O)Nc1ccc(OC)c(NC(=O)NC(=O)c2cc(F)c(F)cc2Cl)c1,inactive,,
CC(=O)OC1C(O)C(C)=C(CCC(C)CC(=O)O)C2(C)CCCC(C)(C)C12 (stereo not given),,7.18%,
CC(C)=CCC/C(C)=C/CC/C(C)=C/CC[C@]1(C)CCc2cc(O)cc(C)c2O1,,6.24% [at 17.3 µM],
CC1CCC2(C(=O)OC3OC(CO)C(O)C(O)C3O)CCC3(C)C(=CCC4C5(C)CC(O)C(O)C(C)(C(=O)O)C5CCC43C)C2C1(C)O (stereo not given),,0.228% [at 17.3 µM],
COc1c(C)c(C(=O)c2ccc(N)c(C(=O)O)c2)n2ccccc12,,,inactive
C=C1CC[C@@H]2[C@](C)(CC[C@H](O)[C@@]2(C)CCC=C(C)C)[C@@H]1Cc1c[nH]c2ccccc12,,-21% [at 17.3 µM],
Cc1[nH]cnc1C1CCN(c2nc3cccc4c3n2CCC4=O)CC1,inactive,,
